Test results: PubChem BioAssay (EPA / NIEHS)
Results filed as inconclusive are left out. Calls of active or inactive are those of the source. How the source made its calls, unless noted: active means hit-call score of the fitted dose curve at least 0.9, where 1 is the maximum; inconclusive means response in the unintended direction; inactive means score below 0.9.

Legend:
[1] = ATG_TAL_CIS: Attagene CIS-FACTORIAL HepG2 Assay for human TAL Basal Promoter (AID 2282966; active means hit-call score of the fitted dose curve at least 0.9, where 1 is the maximum; inactive means score below 0.9;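 further: background control endpoint measuring basal TAL promoter reporter mRNA not a specific factor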); conditions: HepG2 Attagene cis-factorial TAL promoter reporter; actives raise or lower the signal
In short: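 HepG2 cells transiently transfected with multiplexed cis-promoter reporter units, dosed 24 h. Reporter mRNA quantified by RT-PCR, 6-FAM labelling, HpaI digestion and capillary electrophoresis; TAL basal promoter serves as background control, fitted bidirectionally versus DMSO.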

[2] = ATG_TGFb_CIS: Attagene CIS-FACTORIAL HepG2 Assay for human Transforming Growth Factor (TGF) (AID 2282967; active means hit-call score of the fitted dose curve at least 0.9, where 1 is the maximum; inactive means score below 0.9); conditions: HepG2 Attagene CIS TGFb reporter, mRNA transcription; actives raise or lower the signal
In short: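 Liver HepG2 line, cis-factorial reporter panel, 24 h dosing. Quantitation: RT-PCR products labeled with 6-FAM, cut with HpaI, resolved by capillary electrophoresis; DMSO-referenced bidirectional analysis.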

[3] = ATG_VDRE_CIS: Attagene CIS-FACTORIAL HepG2 Assay for human Vitamin D Receptor Element (VDRE) (AID 2282968; active means hit-call score of the fitted dose curve at least 0.9, where 1 is the maximum; inactive means score below 0.9); conditions: HepG2 VDRE cis-reporter transcription, actives raise or lower the signal
In short: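 Reporter mRNA induction, quantified by capillary electrophoresis of fluorescently labelled RT-PCR products, was read 24 h after dosing HepG2 cells carrying transiently transfected cis-regulated reporter units; gain or loss relative to DMSO.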

[4] = target: X-box-binding protein 1 (Homo sapiens) (UniProt P17861); assay: ATG_Xbp1_CIS: Attagene CIS-FACTORIAL HepG2 Assay for human X-box Binding Protein 1 (XBP1) (AID 2282972; active means hit-call score of the fitted dose curve at least 0.9, where 1 is the maximum; inactive means score below 0.9); conditions: HepG2 XBP1 cis-element reporter, Attagene multiplex; actives raise or lower the signal
In short: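 HepG2 cells transiently transfected with cis-regulated multiple reporter transcription units; endogenous transcription factor activity measured 24 hours after chemical dosing. Reporter mRNA quantified by RT-PCR, 6-FAM primer extension, HpaI digestion and capillary electrophoresis; bidirectional fitting versus DMSO.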

[5] = target: Glucocorticoid receptor (Homo sapiens) (UniProt P04150); assay: ATG_GR_TRANS: Attagene TRANS-FACTORIAL HepG2 Assay for human Glucocorticoid Receptor (GR) (AID 2282978); conditions: HepG2 Attagene TRANS GR reporter, mRNA transcription;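 further: activators score as hits since higher reporter transcript over DMSO is fitted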
In short: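 Exogenous NR-GAL4 fusion activity was assessed through induced GAL4-UAS reporter transcripts in transfected human HepG2 cells, quantified after 24 h by RT-PCR and fluorescent capillary electrophoresis with DMSO as baseline.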

[6] = target: Oxysterols receptor LXR-beta (Homo sapiens) (UniProt P55055); assay: ATG_LXRb_TRANS: Attagene TRANS-FACTORIAL HepG2 Assay for human Liver X Receptor beta (LXRb) (AID 2282981); conditions: HepG2 Attagene TRANS GAL4-LXRb reporter, mRNA
In short: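 Transient transfection HepG2 (multiplexed RTUs, GAL4-UAS); NR-Gal4 chimera; 24 h exposure; RNA → RT-PCR → 6-FAM primer extension → HpaI → CE; increase vs DMSO.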

[7] = target: Hepatocyte nuclear factor 4-alpha (Homo sapiens) (UniProt P41235); assay: ATG_HNF4a_TRANS: Attagene TRANS-FACTORIAL HepG2 Assay for human Hepatocyte Nuclear Factor 4 alpha (HNF4a) (AID 2282982); conditions: HepG2 HNF4a transactivation reporter, mRNA readout
In short: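 Readout is fluorescent reporter-transcript fragments resolved by capillary electrophoresis after RT-PCR from HepG2 cells dosed for 24 h. Cells carried transfected GAL4-UAS reporter constructs measuring exogenous NR-GAL4 chimera activity; DMSO served as baseline.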

[8] = ATG_M_06_TRANS: Attagene TRANS-FACTORIAL HepG2 Assay for M06 Transcription Factor (Internal Marker) (AID 2282983); conditions: HepG2 Attagene TRANS M06 internal marker reporter;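 further: reporter transcript level by RT-PCR then capillary electrophoresis fluorescence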
In short: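 HepG2 cells transiently transfected with GAL4-UAS multiple reporter units, dosed 24 h. Reporter RNA reverse-transcribed, PCR-amplified, 6-FAM-labeled, HpaI-digested and quantified by capillary electrophoresis; this internal-marker signal fitted upward relative to DMSO.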

[9] = ATG_M_32_TRANS: Attagene TRANS-FACTORIAL HepG2 Assay for M32 Transcription Factor (Internal Marker) (AID 2282984); conditions: HepG2 Attagene TRANS M32 internal marker reporter
In short: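 Measures reporter mRNA induction in human HepG2 liver cells after 24 h chemical treatment. Transcripts from transiently transfected GAL4-UAS reporter units are amplified, fluorescently labelled and sized by capillary electrophoresis; gain of signal relative to DMSO.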

[10] = target: Nuclear receptor subfamily 4 group A member 2 (Homo sapiens) (UniProt P43354); assay: ATG_NURR1_TRANS: Attagene TRANS-FACTORIAL HepG2 Assay for human Nuclear Receptor Related Protein 1 (NURR1) (AID 2282985); conditions: HepG2 Attagene TRANS reporter, mRNA readout
In short: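 Transient transfection of HepG2, human liver cells, with multiple GAL4-UAS reporter transcription units. Cells dosed 24 h, RNA isolated, reverse-transcribed, PCR-amplified, FAM-labelled, HpaI-digested, sized by capillary electrophoresis. DMSO served as negative control.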

[11] = target: Transcriptional activator Myb (Homo sapiens) (UniProt P10242); assay: ATG_Myb_CIS: Attagene CIS-FACTORIAL HepG2 Assay for human Myeloblastosis (Myb) Proto-Oncogene Transcription Factor (AID 2282986; active means hit-call score of the fitted dose curve at least 0.9, where 1 is the maximum; inactive means score below 0.9); conditions: HepG2 Attagene CIS-FACTORIAL Myb reporter transcription; actives raise or lower the signal
In short: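 In this HepG2 transient-transfection format, cis-regulated reporter mRNA is quantified 24 h post-dosing by RT-PCR with capillary electrophoresis, fitted bidirectionally to DMSO baseline.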

[12] = target: Nuclear respiratory factor 1 (Homo sapiens) (UniProt Q16656); assay: ATG_NRF1_CIS: Attagene CIS-FACTORIAL HepG2 Assay for human Nuclear Respiratory Factor 1 (NRF1) Orphan Gene (AID 2282987; active means hit-call score of the fitted dose curve at least 0.9, where 1 is the maximum; inactive means score below 0.9); conditions: HepG2 NRF1 cis-element reporter, Attagene multiplex; actives raise or lower the signal
In short: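 Using DMSO as baseline, gain- or loss-of-signal was fitted for reporter mRNA levels in HepG2 cells transiently transfected with cis-regulated reporter units. Samples were taken 24 h after dosing and read by RT-PCR with capillary electrophoresis.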

[13] = target: Estrogen-related receptor gamma (Homo sapiens) (UniProt P62508); assay: ATG_ERRg_TRANS: Attagene TRANS-FACTORIAL HepG2 Assay for human Estrogen-Related Receptor gamma (ERRg) (AID 2282977); conditions: HepG2 Attagene TRANS reporter, ERRg transactivation;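 further: hits increase reporter signal over DMSO so potencies reflect activators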
In short: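 Transfect HepG2 with multiple GAL4-UAS reporter transcription units; dose chemicals 24 h; isolate RNA, reverse-transcribe with oligo(dT), PCR-amplify, label with 6-FAM, digest with HpaI; size fragments by capillary electrophoresis. DMSO serves as negative control.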

[14] = ATG_GAL4_TRANS: Attagene TRANS-FACTORIAL HepG2 Assay for GAL4 (Internal Marker) (AID 2282976); conditions: HepG2 Attagene TRANS GAL4 internal marker reporter
In short: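 Background-control readout: GAL4-UAS reporter transcript in transiently transfected HepG2 cells after 24 h compound exposure. Measured by RT-PCR, 6-FAM primer extension, HpaI digest and capillary electrophoresis; gain-of-signal fit versus DMSO.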

[15] = target: Bile acid receptor (Homo sapiens) (UniProt Q96RI1); assay: ATG_FXR_TRANS: Attagene TRANS-FACTORIAL HepG2 Assay for Farnesoid X Receptor (FXR) (AID 2282979); conditions: HepG2 Attagene TRANS FXR-GAL4 reporter transcription;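 further: hits raise reporter mRNA above DMSO so AC50 marks FXR activation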
In short: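 HepG2 cells were transiently transfected with GAL4-UAS reporters driven by chimeric NR-Gal4 proteins and dosed for 24 h. Reporter mRNA was quantified by RT-PCR, fluorescent labelling, HpaI digestion and capillary electrophoresis, with gain of signal scored versus DMSO.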

[16] = target: Nuclear receptor subfamily 1 group I member 3 (Homo sapiens) (UniProt Q14994); assay: ATG_CAR_TRANS: Attagene TRANS-FACTORIAL HepG2 Assay for human Constitutive Androstane Receptor (CAR) (AID 2282969); conditions: HepG2 Attagene TRANS-FACTORIAL CAR reporter;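 further: activators raise reporter mRNA above DMSO so AC50 marks induction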
In short: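 Readout is reporter mRNA induction, quantified by fluorescent primer extension and capillary electrophoresis after RT-PCR. Cells were HepG2 transiently carrying chimeric NR-Gal4 constructs with GAL4-UAS reporters, treated for 24 h; activity scored upward from DMSO.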

[17] = target: Estrogen receptor (Homo sapiens) (UniProt P03372); assay: ATG_ERa_TRANS: Attagene TRANS-FACTORIAL HepG2 Assay for human Estrogen Receptor alpha (ERa) (AID 2282970); conditions: HepG2 Attagene TRANS ERa GAL4 reporter, mRNA
In short: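 HepG2 cells transiently transfected with multiplexed GAL4-UAS reporter units read out chimeric NR-Gal4 activity. After 24 h compound exposure, reporter mRNA was quantified by RT-PCR, 6-FAM labeling, HpaI digestion and capillary electrophoresis, relative to DMSO.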

[18] = target: Steroid hormone receptor ERR1 (Homo sapiens) (UniProt P11474); assay: ATG_ERRa_TRANS: Attagene TRANS-FACTORIAL HepG2 Assay for human Estrogen-Related Receptor alpha (ERRa) (AID 2282971); conditions: HepG2 Attagene TRANS reporter, ERRa transactivation
In short: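 HepG2 cells transiently transfected with GAL4-UAS reporter units and chimeric NR-Gal4 constructs; after 24 hour compound incubation, reporter mRNA quantified by RT-PCR, fluorescent labelling and capillary electrophoresis, gain of signal versus DMSO.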

[19] = ATG_M_19_TRANS: Attagene TRANS-FACTORIAL HepG2 Assay for M19 Transcription Factor (Internal Marker) (AID 2282974); conditions: HepG2 Attagene TRANS-FACTORIAL M19 internal marker reporter
In short: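 Using RT-PCR and capillary electrophoresis, reporter mRNA from transiently transfected human HepG2 cells was quantified following 24 h exposure; activity was fitted in the positive direction against DMSO.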

[20] = target: Oxysterols receptor LXR-alpha (Homo sapiens) (UniProt Q13133); assay: ATG_LXRa_TRANS: Attagene TRANS-FACTORIAL HepG2 Assay for human Liver X Receptor alpha (LXRa) (AID 2282980); conditions: HepG2 Attagene TRANS reporter, LXRa transactivation
In short: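 HepG2 cells transiently transfected with GAL4-UAS reporter units for chimeric NR-Gal4 proteins, exposed to chemicals for 24 h. Reporter mRNA quantified by RT-PCR and capillary electrophoresis; gain of signal fitted relative to DMSO.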

Measured: AC50

Sequence of Hepatocyte nuclear factor 4-alpha (Homo sapiens) (P41235 whole entry, looked up, the tested form may be a part): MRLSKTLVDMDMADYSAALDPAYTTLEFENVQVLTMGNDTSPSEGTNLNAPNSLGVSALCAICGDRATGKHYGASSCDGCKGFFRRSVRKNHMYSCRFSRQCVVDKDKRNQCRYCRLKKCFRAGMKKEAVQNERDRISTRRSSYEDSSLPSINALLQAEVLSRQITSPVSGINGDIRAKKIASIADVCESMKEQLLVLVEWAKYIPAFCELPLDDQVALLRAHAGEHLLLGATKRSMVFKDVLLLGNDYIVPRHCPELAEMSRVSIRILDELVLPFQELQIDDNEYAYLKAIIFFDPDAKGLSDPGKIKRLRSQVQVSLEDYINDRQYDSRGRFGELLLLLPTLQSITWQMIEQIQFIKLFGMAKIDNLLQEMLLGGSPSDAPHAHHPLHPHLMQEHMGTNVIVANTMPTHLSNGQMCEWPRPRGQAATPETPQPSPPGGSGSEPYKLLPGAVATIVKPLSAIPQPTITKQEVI
Sequence of Nuclear respiratory factor 1 (Homo sapiens) (Q16656 whole entry, looked up): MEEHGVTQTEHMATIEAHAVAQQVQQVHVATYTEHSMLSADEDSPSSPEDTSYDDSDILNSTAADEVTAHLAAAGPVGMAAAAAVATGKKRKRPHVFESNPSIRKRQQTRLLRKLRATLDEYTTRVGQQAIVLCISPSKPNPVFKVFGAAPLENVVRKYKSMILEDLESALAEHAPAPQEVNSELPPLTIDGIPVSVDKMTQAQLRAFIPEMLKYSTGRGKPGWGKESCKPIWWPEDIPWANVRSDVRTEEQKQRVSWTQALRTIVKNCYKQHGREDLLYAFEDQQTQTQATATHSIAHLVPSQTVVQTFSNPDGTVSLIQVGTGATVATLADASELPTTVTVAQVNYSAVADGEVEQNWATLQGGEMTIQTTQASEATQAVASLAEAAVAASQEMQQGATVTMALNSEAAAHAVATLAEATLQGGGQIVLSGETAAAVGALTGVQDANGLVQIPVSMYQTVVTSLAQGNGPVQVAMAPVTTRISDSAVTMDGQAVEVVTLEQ
Sequence of Glucocorticoid receptor (Homo sapiens) (P04150 whole entry, looked up, the tested form may be a part): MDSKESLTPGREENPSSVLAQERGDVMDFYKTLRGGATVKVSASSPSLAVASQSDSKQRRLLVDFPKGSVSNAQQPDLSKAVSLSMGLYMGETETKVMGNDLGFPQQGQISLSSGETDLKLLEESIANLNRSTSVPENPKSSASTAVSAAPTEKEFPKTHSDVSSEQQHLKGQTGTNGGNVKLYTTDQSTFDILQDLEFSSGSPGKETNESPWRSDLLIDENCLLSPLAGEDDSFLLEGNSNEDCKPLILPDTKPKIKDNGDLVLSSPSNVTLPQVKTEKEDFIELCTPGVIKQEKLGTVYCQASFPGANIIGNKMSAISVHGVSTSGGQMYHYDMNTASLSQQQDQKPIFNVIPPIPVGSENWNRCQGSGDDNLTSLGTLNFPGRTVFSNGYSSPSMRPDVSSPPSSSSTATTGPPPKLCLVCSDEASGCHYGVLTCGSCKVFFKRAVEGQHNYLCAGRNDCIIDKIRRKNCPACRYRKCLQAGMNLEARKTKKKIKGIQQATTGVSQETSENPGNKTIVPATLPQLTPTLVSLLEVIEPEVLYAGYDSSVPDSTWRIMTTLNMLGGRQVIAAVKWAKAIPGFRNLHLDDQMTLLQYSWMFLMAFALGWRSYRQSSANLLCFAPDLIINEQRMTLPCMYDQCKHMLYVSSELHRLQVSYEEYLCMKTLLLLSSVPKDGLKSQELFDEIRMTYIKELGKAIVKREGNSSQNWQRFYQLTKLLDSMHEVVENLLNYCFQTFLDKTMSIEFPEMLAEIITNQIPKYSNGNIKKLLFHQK
Sequence of Bile acid receptor (Homo sapiens) (Q96RI1 whole entry, looked up, the tested form may be a part): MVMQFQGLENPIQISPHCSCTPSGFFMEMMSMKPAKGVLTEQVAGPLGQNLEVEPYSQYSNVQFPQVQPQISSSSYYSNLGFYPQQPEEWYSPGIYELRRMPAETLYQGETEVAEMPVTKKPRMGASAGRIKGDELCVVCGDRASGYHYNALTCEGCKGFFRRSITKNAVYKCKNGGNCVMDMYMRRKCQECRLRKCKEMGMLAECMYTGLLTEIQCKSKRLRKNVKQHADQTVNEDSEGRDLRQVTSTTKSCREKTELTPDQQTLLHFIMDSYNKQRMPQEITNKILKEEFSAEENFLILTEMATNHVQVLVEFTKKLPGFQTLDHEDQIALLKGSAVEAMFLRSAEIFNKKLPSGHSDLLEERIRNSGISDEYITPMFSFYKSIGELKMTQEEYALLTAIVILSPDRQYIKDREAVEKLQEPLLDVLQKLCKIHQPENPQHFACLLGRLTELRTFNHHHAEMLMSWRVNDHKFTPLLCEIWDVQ
Sequence of Nuclear receptor subfamily 4 group A member 2 (Homo sapiens) (P43354 whole entry, looked up, the tested form may be a part): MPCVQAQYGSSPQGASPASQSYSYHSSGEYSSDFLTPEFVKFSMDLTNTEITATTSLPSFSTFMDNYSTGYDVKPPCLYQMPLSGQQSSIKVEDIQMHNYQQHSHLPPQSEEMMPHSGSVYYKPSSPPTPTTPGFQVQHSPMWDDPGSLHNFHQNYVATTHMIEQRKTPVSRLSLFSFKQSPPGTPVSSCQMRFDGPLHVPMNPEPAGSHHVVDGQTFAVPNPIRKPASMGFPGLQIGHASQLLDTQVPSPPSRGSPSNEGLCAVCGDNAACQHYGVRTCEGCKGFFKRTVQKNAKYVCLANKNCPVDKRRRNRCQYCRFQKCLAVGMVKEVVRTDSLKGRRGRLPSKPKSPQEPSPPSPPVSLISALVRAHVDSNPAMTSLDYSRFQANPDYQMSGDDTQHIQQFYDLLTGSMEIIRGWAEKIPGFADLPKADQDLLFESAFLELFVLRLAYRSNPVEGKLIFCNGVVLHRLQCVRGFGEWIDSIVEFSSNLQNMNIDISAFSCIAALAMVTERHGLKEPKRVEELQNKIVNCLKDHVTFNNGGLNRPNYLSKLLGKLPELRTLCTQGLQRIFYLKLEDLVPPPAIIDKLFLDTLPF
Sequence of Oxysterols receptor LXR-beta (Homo sapiens) (P55055 whole entry, looked up, the tested form may be a part): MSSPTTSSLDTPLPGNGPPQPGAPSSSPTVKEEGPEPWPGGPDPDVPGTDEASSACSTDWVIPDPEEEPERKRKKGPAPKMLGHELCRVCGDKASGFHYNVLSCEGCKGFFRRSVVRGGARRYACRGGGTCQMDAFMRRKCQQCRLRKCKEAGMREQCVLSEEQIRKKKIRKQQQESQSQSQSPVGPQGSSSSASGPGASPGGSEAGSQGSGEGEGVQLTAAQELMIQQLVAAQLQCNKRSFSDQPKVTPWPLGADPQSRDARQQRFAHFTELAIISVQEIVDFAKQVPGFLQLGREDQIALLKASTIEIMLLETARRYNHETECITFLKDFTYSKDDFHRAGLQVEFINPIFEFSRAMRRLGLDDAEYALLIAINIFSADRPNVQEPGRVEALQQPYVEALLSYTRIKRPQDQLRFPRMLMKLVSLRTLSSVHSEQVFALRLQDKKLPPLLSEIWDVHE
Sequence of Estrogen-related receptor gamma (Homo sapiens) (P62508 whole entry, looked up, the tested form may be a part): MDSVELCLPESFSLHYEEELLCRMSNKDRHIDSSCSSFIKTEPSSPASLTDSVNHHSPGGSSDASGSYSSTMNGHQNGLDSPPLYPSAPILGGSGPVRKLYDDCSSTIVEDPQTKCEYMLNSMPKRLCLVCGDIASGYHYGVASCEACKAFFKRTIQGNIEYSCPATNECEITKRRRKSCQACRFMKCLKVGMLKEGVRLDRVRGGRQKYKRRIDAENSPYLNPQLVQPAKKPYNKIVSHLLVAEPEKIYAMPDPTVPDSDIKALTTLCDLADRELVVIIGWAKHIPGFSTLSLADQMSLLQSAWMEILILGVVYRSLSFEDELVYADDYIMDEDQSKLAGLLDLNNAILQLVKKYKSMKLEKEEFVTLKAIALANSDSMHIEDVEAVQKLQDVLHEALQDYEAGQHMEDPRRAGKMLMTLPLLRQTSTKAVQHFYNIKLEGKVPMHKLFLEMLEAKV
Sequence of X-box-binding protein 1 (Homo sapiens) (P17861 whole entry, looked up): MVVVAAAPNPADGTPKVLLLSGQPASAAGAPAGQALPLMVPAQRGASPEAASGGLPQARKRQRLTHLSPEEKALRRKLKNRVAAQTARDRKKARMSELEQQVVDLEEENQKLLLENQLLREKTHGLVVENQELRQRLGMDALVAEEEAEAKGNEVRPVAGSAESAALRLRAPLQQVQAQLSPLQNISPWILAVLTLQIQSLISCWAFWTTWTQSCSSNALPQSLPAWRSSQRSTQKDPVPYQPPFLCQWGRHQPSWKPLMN
Sequence of Oxysterols receptor LXR-alpha (Homo sapiens) (Q13133 whole entry, looked up, the tested form may be a part): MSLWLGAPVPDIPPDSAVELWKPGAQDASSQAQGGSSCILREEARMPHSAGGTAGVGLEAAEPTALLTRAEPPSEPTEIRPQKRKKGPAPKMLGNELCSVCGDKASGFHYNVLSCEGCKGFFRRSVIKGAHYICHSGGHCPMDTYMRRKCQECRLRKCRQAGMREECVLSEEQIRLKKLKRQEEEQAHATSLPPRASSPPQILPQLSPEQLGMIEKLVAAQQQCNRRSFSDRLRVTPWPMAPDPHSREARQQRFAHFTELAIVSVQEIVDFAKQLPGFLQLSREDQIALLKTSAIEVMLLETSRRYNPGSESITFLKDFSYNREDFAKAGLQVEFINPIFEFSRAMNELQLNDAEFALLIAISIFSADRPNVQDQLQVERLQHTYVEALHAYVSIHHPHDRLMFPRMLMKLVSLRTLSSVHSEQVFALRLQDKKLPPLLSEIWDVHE
Sequence of Nuclear receptor subfamily 1 group I member 3 (Homo sapiens) (Q14994 whole entry, looked up, the tested form may be a part): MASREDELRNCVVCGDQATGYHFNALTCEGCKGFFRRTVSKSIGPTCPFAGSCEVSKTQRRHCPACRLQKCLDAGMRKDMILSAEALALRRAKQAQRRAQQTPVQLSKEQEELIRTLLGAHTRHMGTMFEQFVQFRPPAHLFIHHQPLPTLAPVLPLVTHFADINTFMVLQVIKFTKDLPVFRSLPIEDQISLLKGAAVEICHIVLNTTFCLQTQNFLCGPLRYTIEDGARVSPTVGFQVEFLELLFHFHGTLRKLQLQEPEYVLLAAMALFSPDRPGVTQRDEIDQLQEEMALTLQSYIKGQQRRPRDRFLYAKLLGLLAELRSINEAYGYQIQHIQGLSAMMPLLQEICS

NC(CO)(CO)CO
not listed: [13] | [14] | [15] | [16] | [17] | [18] | [19] | [20]
inactive: all other assays above

COC(=O)/C=C/C(C)=C\C=C\C(C)=C\C=C\C=C(C)\C=C\C=C(C)\C=C\C(=O)O
inactive: [1] | [2] | [3] | [4] | [13] | [6] | [7] | [8] | [9] | [10] | [12]

O=C(Nc1cccc(C(F)(F)F)c1)c1cc(Br)cc(Br)c1O
inactive: [2] | [14] | [5] | [15] | [7] | [8] | [9] | [10]
active: [1] 145 µM | [3] 2.18 µM | [4] 26.4 µM | [12] 172 µM

COc1cc(NC(=O)CC(C)=O)c(OC)cc1Cl
not listed: [3] | [6] | [7] | [8] | [9] | [11] | [12] | [15]
inactive: all other assays above

Cc1ccc(C2OC[C@@H]3OC(c4ccc(C)cc4)O[C@H]([C@H](O)CO)[C@@H]3O2)cc1 (some centres undefined)
not listed: [11] | [13] | [16] | [17] | [18] | [19]
inactive: all other assays above

Clc1nc2ccccc2s1
inactive: [1] | [2] | [3] | [4] | [14] | [7] | [8] | [9] | [10] | [12]

O=Cc1ccc(CO)o1
not listed: [5] | [6] | [16] | [17] | [18] | [19] | [20]
inactive: all other assays above
